Each structure is given as a SMILES string. Inconclusive results are not listed. A call without a number means that no potency is given here. Activity calls are given as the source filed them. Calls follow the shape of the dose curve; as a rule, active = well fitted inhibition curve with a large enough effect in the repeat runs; inconclusive = weak or mixed curves; inactive = no such curve, though single readings can be large or run the other way.
Potency is read from the fitted curve at half-maximal effect.

Cytochrome P450 3A4 (Homo sapiens), sequence (P08684 whole entry, looked up): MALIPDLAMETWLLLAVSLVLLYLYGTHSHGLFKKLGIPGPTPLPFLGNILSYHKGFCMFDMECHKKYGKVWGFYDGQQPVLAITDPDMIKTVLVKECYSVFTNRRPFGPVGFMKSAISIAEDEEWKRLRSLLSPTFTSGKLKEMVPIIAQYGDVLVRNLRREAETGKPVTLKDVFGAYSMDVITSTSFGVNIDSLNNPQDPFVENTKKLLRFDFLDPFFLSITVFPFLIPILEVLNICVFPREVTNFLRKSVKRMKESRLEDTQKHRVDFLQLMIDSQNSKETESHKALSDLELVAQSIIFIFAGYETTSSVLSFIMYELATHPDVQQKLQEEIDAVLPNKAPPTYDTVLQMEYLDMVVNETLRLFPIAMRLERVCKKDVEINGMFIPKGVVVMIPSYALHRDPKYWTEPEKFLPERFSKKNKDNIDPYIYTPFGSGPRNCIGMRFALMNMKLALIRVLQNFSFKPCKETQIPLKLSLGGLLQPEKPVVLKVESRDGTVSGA

The target in the assay is Cytochrome P450 3A4 (Homo sapiens) (UniProt P08684). The experiment in a line: Cytochrome P450 family 3 subfamily A member 4 (CYP3A4) small molecule antagonists: luciferase qHTS assay (AID 1645841). Also: nearly all actives have a fitted effect of over 45% in size. As to conditions: P450-Glo CYP3A4 enzyme assay, luciferin luminescence; series mostly up to 57.4 µM. As to the method:
National Center for Advancing Translational Sciences [NCATS]
Cytochrome P450 (CYP) enzymes are membrane-bound hemeproteins that play a key role in metabolism of drugs and xenobiotics. Assaying the effect of chemicals on CYP isozymes is useful to minimize the adverse drug reactions and toxicities in drug development process. Chemical compounds were tested for their effect on CYP enzyme activities by using P450-Glo (TM) screening systems (Promega Corporation, Madison, WI). These systems provide a luminescent method containing proluciferin substrates and are converted to luciferin products by CYP isozymes. The luciferin products formed are detected with a luciferin detection reagent, and the amount of light produced is proportional to CYP activity. P450-Glo (TM) CYP3A4 screening system (Catalog. No. V9910) was used to detect the compounds that interfere in CYP3A4 activity. The positive control compound used for CYP3A4 assay is ketoconazole (Sigma-Aldrich, St. Louis, MO).
Two ul of enzyme-substrate mix was dispensed into medium binding white/solid 1536-well plates (Greiner Bio-One North America Inc., Monroe, NC) using a Flying Reagent Dispenser (FRD, Aurora Discovery, San Diego, CA). Test compounds dissolved in DMSO and positive control (ketoconazole) were transferred to the assay plates at 23 nl using a Pintool station (Wako, San Diego, CA). The assay plates were incubated at room temperature for 10 min. Then 2 ul of NADPH regeneration solution was added to each well of the assay plates using an FRD and incubated at room temperature for 1 h. The reaction was stopped by adding 4 ul of detection reagent using an FRD and after 20 min incubation at room temperature, the luminescence signal was measured using a ViewLux plate reader (Perkin Elmer, Shelton, CT). Data were expressed as relative luminescence units.
In general terms: qHTS replaces the single test concentration by a dilution series.
Regarding `CS(=O)(=O)N1CCC(NC(=O)c2[nH]ncc2NC(=O)c2c(Cl)cccc2Cl)CC1`, the Potency entry is “inactive”. The result for `CN1CCN(C2CCC(n3cc(-c4ccc(Oc5ccccc5)cc4)c4c(N)ncnc43)CC2)CC1` (stereo not given) reads “inactive”. Then `CC1CCCCN1S(=O)(=O)c1ccc(N2CCCC2=O)cc1` (stereo not given), with “inactive”; and `Cc1ccc(NC(=O)c2ccc(CN3CC[C@H](N(C)C)C3)c(C(F)(F)F)c2)cc1Nc1nccc(-c2cncnc2)n1`, with 1.69 µM (active); and `COC(C(=O)N1Cc2[nH]nc(NC(=O)c3ccc(N4CCN(C)CC4)cc3)c2C1)c1ccccc1` (stereo not given), with “inactive”.

For the compound `COc1ccc(-n2[nH]c(=O)c3[nH]c4cc(Cl)ccc4c(=O)c3c2=O)c(C)c1`, the Potency entry is “inactive”. The result for `CCC(CC)C(=O)Nc1sc2c(c1C#N)CCC(C(C)(C)CC)C2` (stereo not given) reads 9.52 µM (active).

In the case of `CCCCNc1ccc(-c2ccc(CN3CCOCC3)cn2)c(NC2CCC(O)CC2)c1` (stereo not given), the Potency entry is “inactive”.

Take `c1cc(OCCCN2CCCCC2)ccc1CN1CCCCC1`: the Potency result is “inactive”. With `Cc1cc(Nc2ncc3cc(-c4c(Cl)cccc4Cl)c(=O)n(C)c3n2)ccc1F`, the Potency result was “inactive”.
